TRHR agonist = qHTS for Small Molecule Agonists and Allosteric Enhancers of Human TRH Receptor: Primary Screen for Agonists; AID 493084, 2011; hit rate 0.18% among 360,000; activation, % at 2 µM; TRHR cells, calcium flux fluo-8, FDSS agonist mode; note: 0% is about no effect
Target sequence (P34981 whole entry, looked up): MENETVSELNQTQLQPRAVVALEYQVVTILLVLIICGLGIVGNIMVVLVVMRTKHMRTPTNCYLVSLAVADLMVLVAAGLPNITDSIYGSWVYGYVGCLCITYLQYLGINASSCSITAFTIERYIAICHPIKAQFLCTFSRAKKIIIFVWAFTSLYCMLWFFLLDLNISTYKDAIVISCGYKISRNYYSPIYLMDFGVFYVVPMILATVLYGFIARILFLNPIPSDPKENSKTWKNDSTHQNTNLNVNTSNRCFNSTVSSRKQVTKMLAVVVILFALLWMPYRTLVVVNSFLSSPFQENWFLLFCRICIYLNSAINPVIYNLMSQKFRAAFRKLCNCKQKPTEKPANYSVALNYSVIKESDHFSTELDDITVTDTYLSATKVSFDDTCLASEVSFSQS
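TRHR-expressing cells, plated overnight in medium with 10% serum, were loaded with fluo-8 calcium dye at room temperature. After a 10 s baseline, library compound was pin-added and calcium release was recorded kinetically (ex 480/em 530) as agonist response.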
D1 antag = Antagonist of Human D 1 Dopamine Receptor: qHTS. hit rate 3.2% among 360,000. AID 504652, 2011. D(1A) dopamine receptor (Homo sapiens), P21728. activity change, negative = inhibition, % at 10 µM. HEK293 TREx D1 cells, calcium flux, dopamine EC80; active compounds read low; in the data active = activity change below about -30%; note: % is set by controls: 0 for no effect and ±100 for the full control effect
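Allosteric or orthosteric antagonism assessed as attenuation of the calcium response to EC80 dopamine, added 180 s after compound, in induced HEK293 Trex D1 cells loaded with no-wash calcium dye.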
TRHR PAM = qHTS for Small Molecule Agonists and Allosteric Enhancers of Human TRH Receptor: Primary Screen for Enhancers; hit rate 0.66% among 360,000; TRHR cells, fluo-8 calcium fluorescence, EC20 TRH enhancement; Thyrotropin-releasing hormone receptor (Homo sapiens), P34981; AID 493056, 2011; enhancement, % at 2 µM; in the data active = enhancement above about 30%; note: 0% is about no effect
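Enhancer read-out: after compound pinning and an initial kinetic agonist-mode read, an EC20 of TRH (10 nM final) was injected and fluo-8 calcium signal (Ex 480/Em 530) followed at 1 s/cycle for 100 cycles in TRHR-expressing cells.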
D1 potentiator = Potentiators of Human D1 Dopamine Receptor: qHTS; AID 504651, 2011; D(1A) dopamine receptor (Homo sapiens), P21728; hit rate 0.036% among 360,000; HEK293 TREx D1 cells, calcium flux, dopamine EC20 potentiation; potentiation, % at 10 µM; in the data active = potentiation above about 30%; note: 0% is about no effect
Glioma ERSR ind = qHTS for Inducers of the Endoplasmic Reticulum Stress Response (ERSR) in Human Glioma: qHTS. U87-MG GRP78 promoter luciferase reporter, 16 h. Potency, µM, for the others: top-dose activation, usual class: activators. hit rate 0.02% among 420,000. AID 602332, 2012; active = well fitted activation curve with a large enough effect; note: potency is the fitted concentration of half-maximal effect; series mostly up to about 76 µM; % of control where 0% means no effect; nearly all actives have a fitted effect of over 35% in size
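ERSR induction read as luciferase luminescence (Bright-Glo, 10 min at room temperature) in stably transfected human U87-MG glioma cells exposed to compounds for 16 h, using GRP78 as sensor.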
D1 agonist = Allosteric Agonists of the Human D1 Dopamine Receptor: qHTS; activation, % at 2 µM; D(1A) dopamine receptor (Homo sapiens), P21728; HEK293 T-REx D1 cells, calcium flux, agonist mode; hit rate 1% among 360,000; note: 0% is about no effect
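Inducible HEK293 T-REx D1 cells, force-coupled to calcium signalling, were plated at 4000 cells/well with tetracycline and held overnight at 30 C. After no-wash calcium dye loading, compound-evoked calcium rise over 180 s flagged agonists.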
Numbers without * were called inactive; x = not tested or not shown; ! = not confirmed by another sample. A selection: hits, their analogues and other compounds. The true share with any hit is near 4%. Cut-off read from the data, not from the text of the source, unless noted: active = activation above about 30%; inactive = the rest.

SMILES	TRHR agonist	D1 antag	TRHR PAM	D1 potentiator	Glioma ERSR ind	D1 agonist
Cc1cc([N+](=O)[O-])nn1CCCC(=O)Nc1cccc(Cl)c1Cl	0	-9	11	-3	1%	3
Cc1ccc(C(C)CCN2CCOc3ccc(CN4CCOCC4)cc3C2)o1 (stereo unspecified)	x	x	x	x	-3%	x
COc1cccc(CNC(=O)CCCn2nc(C)c3c(C)n(-c4ccc(C)cc4)nc3c2=O)c1OC	-2	-54*!	3	-1	-2%	3
O=C(/C=C/c1ccc2c(c1)OCO2)Nc1cc(S(=O)(=O)N2CCOCC2)ccc1N1CCOCC1	0	-47*	-2	-4	-5%	2
Cc1ccc2c(C)c(C(=O)N(C)C(C)c3ccncn3)oc2c1C (stereo unspecified)	-2	16	0	6	5%	2
O=C(COC(=O)Cc1ccccc1F)NNC(=O)c1ccc([N+](=O)[O-])cc1	0	-15	2	-2	-2%	6
O=C(COc1ccc(C(=O)NCc2cccnc2)cc1)Nc1cccc(C(F)(F)F)c1	0	-24	3	-2	-6%	12
COc1cc(Cl)c(C)cc1N1C(=O)[C@@H]2C[C@H]1CN2Cc1ccccn1	x	x	x	x	-4%	x
Cc1cc(C)c(NC(=O)CN(C)CC(=O)Nc2cccc(S(=O)(=O)N(C)c3ccccc3)c2)c(C)c1	x	x	x	x	-1%	x
O=C(CCC1CCCC1)Nc1ccc([N+](=O)[O-])cn1	-1	-27	-3	-9	1%	-1
CCN(CC)S(=O)(=O)c1cc(NC(=O)c2ccc(Br)s2)ccc1C	2	-33*	-23	-3	0%	27
CN(C)CCCN(C(=O)COc1ccccc1)c1nc2cc3c(cc2s1)OCO3	2	-29	3	-2	-3%	36*
Cc1cc(Br)ccc1NC(=O)CN1C(=O)C2C3CC(c4ccccc4)C(C3)C2C1=O (stereo unspecified)	2	-39*	-5	-8	-2%	1
O=S1(=O)CCO[C@H]2CCCC[C@@H]2N1Cc1ccccc1F	x	x	x	x	-3%	x
CCN(CC)c1ccc2cc(/C(N)=N/NC(=O)c3cccs3)c(=O)oc2c1	25	-11	-4	3	x	30*
CCOC(=O)c1ccc(NC(=O)COc2ccccc2CNC2CCCC2)cc1	2	-36*	2	-7	-3%	25
CCC(=O)N(Cc1ccco1)c1nc(-c2ccc(OC)cc2)cs1	1	-25	4	-26	1%	6
Cc1ccc(C)c(S(=O)(=O)c2nnn3c2nc(N2CCCC2)c2sccc23)c1	0	9	-3	-3	-2%	2
COc1ccc(C2C(C#N)=C(N)Oc3cc(C)n(Cc4ccncc4)c(=O)c32)cc1 (stereo unspecified)	0	-35*	5	-2	-3%	0
CC(=O)Nc1ccc(CN2CCN(C3CCCCC3)C(CCO)C2)cc1 (stereo unspecified)	0	-6	7	-4	-6%	36*
C/C(=N\NC(=O)c1cc(C)nc2ccccc12)c1ccncc1	0	-43*	2	-3	-4%	0
Cc1ccc(/C=C/C(=O)N2CCCC(C)C2)cc1 (stereo unspecified)	0	-3	-1	-2	-9%	1
CS(=O)(=O)N1CCc2cc(C(=O)N3CCN(c4ccccc4)CC3)ccc21	-1	-65*!	-6	-3	1%	-1
Cc1ccc(S(=O)(=O)n2nc(-c3ccc(Cl)cc3)nc2NCc2ccc(F)cc2)cc1	1	-48*	28	2	1%	11
COC(=O)c1ccc(C)cc1	x	x	x	x	-4%	x
Cc1ccccc1C(=O)N1CCN(c2ccc(NC(=O)c3cccnc3)cc2)CC1	0	-19	2	-11	-2%	1
Cc1noc(C)c1COc1ccc(C(=O)N2CCN(c3cccc(Cl)c3)CC2)cc1	0	-15	-1	3	0%	4
O=C(Nc1cccc(C(F)(F)F)c1)C1CCN(S(=O)(=O)c2ccc(N3CCCC3=O)cc2)CC1	1	-47*	-6	-11	-5%	9

Source: PubChem
